Sfp PPTase inh = qHTS Assay for Inhibitors of Bacillus subtilis Sfp phosphopantetheinyl transferase (PPTase) | Potency, µM, inactives show largest response in the series, negative = inhibition, usual class: inhibitors | AID 1490, 2009 | actives 3.5% (n = 310,000) | Biochemical Sfp PPTase activity, qHTS | 4'-phosphopantetheinyl transferase ffp (Bacillus subtilis), Q9F4F7;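 further: the enzyme is Sfp with the accession as filed and its product quenches rhodamine fluorescence; 0% = enzyme reaction without inhibitor and -100% = no enzyme wells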
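With Hepes-Na pH 7.6 buffer containing 10 mM MgCl2, Sfp (15 nM) modified BHQ-2-YbbR (12.5 uM) using rhodamine-CoA (5 uM). Two reads 30 minutes apart at 525/598 nm yielded each well's rate.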
RORg inh = qHTS for inhibitors of ROR gamma transcriptional activity; Drosophila S2 Gal4-RORgamma UAS-luciferase reporter, 20 h; actives 5.4% (n = 310,000); Potency, µM (series often up to 53.6 µM), for the others: at the top dose activity change, negative = inhibition, usual class: inhibitors; Nuclear receptor ROR-gamma (Mus musculus), P51450; further: on the % scale 0 is the no-effect control and ±100 the full control effect; nearly all actives have a fitted effect of over 60% in size
Target sequence (P51450 whole entry, looked up, the tested form may be a part): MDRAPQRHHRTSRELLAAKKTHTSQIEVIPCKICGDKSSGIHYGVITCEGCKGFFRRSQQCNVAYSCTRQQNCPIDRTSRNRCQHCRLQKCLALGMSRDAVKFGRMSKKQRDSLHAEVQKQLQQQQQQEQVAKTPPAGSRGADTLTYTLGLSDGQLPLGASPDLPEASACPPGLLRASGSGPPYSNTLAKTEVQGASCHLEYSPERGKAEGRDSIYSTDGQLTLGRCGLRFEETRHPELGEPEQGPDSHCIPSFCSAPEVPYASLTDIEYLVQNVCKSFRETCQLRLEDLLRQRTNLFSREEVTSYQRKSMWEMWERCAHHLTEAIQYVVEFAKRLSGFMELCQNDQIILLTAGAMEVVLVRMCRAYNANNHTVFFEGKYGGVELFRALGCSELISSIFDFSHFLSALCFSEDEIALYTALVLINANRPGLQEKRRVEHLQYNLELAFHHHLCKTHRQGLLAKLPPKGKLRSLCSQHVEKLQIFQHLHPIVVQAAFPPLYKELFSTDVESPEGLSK
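In this cell-based reporter format, copper sulfate (700 uM final) drives Gal4–ROR gamma fusion expression from a metallothionein promoter in Drosophila Schneider cells; compounds preincubated 1 hr, reporter read after 20 hr at ambient temperature.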
PINK1 expr mod = A Quantitative High throughput Screen to Identify Chemical Modulators of PINK1 Expression; PINK1 immunofluorescence, high-content cytometry, 24 h; actives 0.2% (n = 410,000); Potency, µM (series often up to 76.6 µM), inactives show top-dose activation (PINK1 increase), usual class: activators; active means well fitted activation curve with a large enough effect; inconclusive means small, poorly fitted or top-dose-only effect; cell line not stated here; further: % of control where 0% means no effect; nearly all actives have a fitted effect of over 65% in size
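Fluorescence from anti-PINK1 antibody, together with nuclear and cell stains, was scanned on a laser-scanning cytometer. Before staining, stable-line cells were incubated 24 hours with compounds at 5 concentrations; primary antibody 12 h at 10 degrees C.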
VP16 counter = VP16 counterscreen qHTS for inhibitors of ROR gamma transcriptional activity; Drosophila S2 Gal4-VP16 UAS-luciferase, luminescence, 20 h; Potency, µM (highest dose often 53.6 µM), for inactives: at the top dose activity, negative = inhibition, most hits filed as inhibitors; actives 3.5% (n = 310,000); AID 2546, 2010;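 further: Gal4-VP16 expression switched on by copper sulfate through the metallothionein promoter; on the % scale 0 is the no-effect control and ±100 the full control effect; nearly all actives have a fitted effect of over 50% in size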
ClpP mod = qHTS Assay for Activators of ClpP | ATP-dependent Clp protease proteolytic subunit (Bacillus subtilis (strain 168)), P80244 | purified B. subtilis ClpP, FRET peptide cleavage, 20 min | Potency, µM (highest dose often 57.5 µM), inactives show at the highest dose activity change, negative = active | actives 1.9% (n = 340,000) | AID 651965, 2013; active means well fitted falling curve with a large enough effect; inconclusive means small, poorly fitted or top-dose-only effect; inactive means no such curve, though single readings can be large or run the other way; further: the source files actives as falling curves though it sought activators and does not explain the sign; nearly all actives have a fitted effect of over 65% in size
Target sequence (P80244 whole entry, looked up): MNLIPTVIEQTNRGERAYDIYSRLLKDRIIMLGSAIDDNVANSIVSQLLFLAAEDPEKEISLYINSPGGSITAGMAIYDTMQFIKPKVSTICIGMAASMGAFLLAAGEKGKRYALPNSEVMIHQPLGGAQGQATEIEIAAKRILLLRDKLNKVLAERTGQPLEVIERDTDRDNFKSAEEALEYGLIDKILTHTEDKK
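Purified B. subtilis ClpP, 10 microg/mL final in Tris/HCl pH8 with KCl, BSA, glycerol and Tween-20, cleaved an Abz/nitrotyrosine-quenched decapeptide. Fluorescence (ex 320, em 430) was read at 0 and 20 min at room temperature. Delta was normalized to 5.8 microM ADEP and DMSO/no-enzyme controls.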
Epigenetic reg = Quantitative High-Throughput Screen for Regulators of Epigenetic Control; murine LDR cells, GFP reporter derepression, 30 h; Potency, µM (titrated, usually from 53.9 µM), for inactives: top-dose GFP activation, usual class: activators; actives 0.2% (n = 280,000); further: % of control where 0% means no effect; nearly all actives have a fitted effect of over 60% in size
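Murine LDR cells bearing a silenced CMV-driven GFP reporter were exposed to compound for 30 h at 37 C. After PBS washes, GFP-positive cells (20-120 um objects) counted by laser-scanning microplate cytometry.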
Starred values were filed as active, the others as inactive; ? = inconclusive; nt = no result given; [ ] = dose if it differs, or a comment. Compounds with a hit are over-represented: about 8.1% of the library has one in this group of screens. Unless noted, the call rests on the fitted dose curve; in most records, active means well fitted curve in the direction sought with a large enough effect; inconclusive means small, poorly fitted or top-dose-only effect, or another doubt; inactive means no such curve, though single readings can be large; an effect the other way counts as inactive or inconclusive. Potency means the concentration at half of the fitted maximal effect.

SMILES	Sfp PPTase inh	RORg inh	PINK1 expr mod	VP16 counter	ClpP mod	Epigenetic reg
O=C1C[C@H]2C=CCc3cccc(c32)CN1Cc1cccc(F)c1	nt	nt	nt	nt	-11%	nt
O=C(C1CCCN(S(=O)(=O)c2cccc3nsnc23)C1)N1CCN(c2ccccc2Cl)CC1 (stereo unspecified)	nt	nt	2%	nt	0%	-2%
S=C(c1cn(CCOc2cccc3ccccc23)c2ccccc12)N1CCCC1	18%	11µM*	28µM*	?	-1%	-1%
COc1cccc(CN2CCc3nnc(CCc4ccccc4)n3CC2)c1OC	nt	nt	1%	nt	nt	nt
O=C(Nc1nnc(COc2ccc(Cl)cc2)s1)C1CCCO1 (stereo unspecified)	13µM*	31%	1%	10%	-1%	-1%
Cc1ccc(CNC(=O)C2c3ccccc3C(=O)N(C)C2c2c[nH]c3ccccc23)o1 (stereo unspecified)	50µM*	-20%	0%	1%	0%	-1%
COc1ccc(CNCc2ccc(C(=O)O)s2)cc1	nt	nt	1%	nt	2%	-3%
COC1(c2ccccc2)NC(=S)NN=C1c1ccccc1 (stereo unspecified)	-1%	11µM*	8%	?	0%	3%
COc1ccc(C2C(C#N)=C(N)Oc3c2oc(CO)cc3=O)cc1 (stereo unspecified)	56µM*	20%	0%	-19%	1%	-2%
Cc1ccc(-c2nc(=S)c3c(n2Cc2ccco2)CC(C)(C)OC3)cc1	56µM*	2.8µM*	3%	16µM*	-3%	-1%
O=[N+]([O-])c1cccc2[nH]cnc12	nt	nt	nt	nt	-1%	nt
CC1=C(C(=O)Nc2cccnc2)C(c2ccc(C)cc2)n2nc(SCc3ccccc3F)nc2N1 (stereo unspecified)	nt	nt	1%	nt	0%	-1%
CN1CCN(c2ncc3nc(-c4cn(C)c5ccccc45)c(=O)n(-c4ccccc4)c3n2)CC1	7%	?	1%	?	nt	nt
CCCc1cc(C(=O)Nc2c(C)nn(Cc3ccc(Cl)c(Cl)c3)c2C)no1	nt	nt	0%	nt	0%	-2%
C=CCN(CC=C)S(=O)(=O)c1ccc(NC(=S)NC(=O)c2ccc(-c3ccccc3)cc2)cc1	?	1.4µM*	-2%	2.5µM*	-8%	-1%
O=C(O)c1ccc(-c2ccc(/C=C3\NC(=O)N(Cc4ccc(Cl)cc4)C3=O)o2)cc1Cl	20µM*	11%	-1%	0%	nt	3%
Clc1cccc(-c2ccc(CNCc3ccccn3)o2)c1	79µM*	11µM*	3%	?	6%	nt
Cc1ccc(-c2csc3ncnc(Sc4nnnn4C4CC4)c23)cc1	nt	nt	1%	nt	-4%	nt
CNc1ccc(Br)cc(C(=O)/C=C/c2ccc(OC)cc2OC)c1=O	?	-39%	0%	-17%	-1%	10%
c1ccn2cc(-c3ccc4c(c3)OCO4)cc2c1	56µM*	-25%	10%	-20%	nt	5%
COc1ccc(-c2nc3c(C#N)c[nH]n3c2NC2CCCC2)c(OC)c1	nt	nt	2%	nt	-2%	3%
CC1=NC(=O)C(N=Nc2cccc(C(=O)O)c2)N1c1ccccc1 (stereo unspecified)	-4%	5.6µM*	-1%[38.3 µM]	8.9µM*	-4%	1%
CC(C)C(NC(=O)C(CC(=O)O)NC(=O)C(CCCCN)NC(=O)C(N)CCCN=C(N)N)C(=O)NC(Cc1ccc(O)cc1)C(=O)O (stereo unspecified)	12%	1%	nt	1%	nt	nt
Cc1ccc(CNC(=O)CCC(=O)c2cccs2)cc1	-9%	13µM*	nt	-3%	-1%	11%
CCc1n[nH]c(=S)n1/N=C/c1ccccn1	50µM*	2%	2%	-3%	-2%	nt
SMILES	Sfp PPTase inh	RORg inh	PINK1 expr mod	VP16 counter	ClpP mod	Epigenetic reg
O=C(OCC1OC(OC(=O)c2cc(O)c(O)c(OC(=O)c3cc(O)c(O)c(O)c3)c2)[C@@H](OC(=O)c2cc(O)c(O)c(OC(=O)c3cc(O)c(O)c(O)c3)c2)C(OC(=O)c2cc(O)c(O)c(OC(=O)c3cc(O)c(O)c(O)c3)c2)C1OC(=O)c1cc(O)c(O)c(OC(=O)c2cc(O)c(O)c(O)c2)c1)c1cc(O)c(O)c(OC(=O)c2cc(O)c(O)c(O)c2)c1 (stereo partly specified)	11µM*	?	nt	?	nt	1%
CCc1ccc(NC(=O)C(CC)n2c(=O)c(-c3ccccc3NC(C)=O)nc3ccccc32)cc1 (stereo unspecified)	nt	nt	4%	nt	-13%	1%
O=C(NC(=S)Nc1ccc(N2CCOCC2)cc1)c1cccc([N+](=O)[O-])c1	-19%	2.2µM*	6%	2.8µM*	1%	1%
CN(C(=O)C1CCOC1)c1nnc(-c2ccccn2)s1 (stereo unspecified)	21%	-18%	-1%	-17%	285%	-1%
N[C@@H](CCCCNC(=O)CCCC[C@@H]1SC[C@H]2NC(=O)N[C@H]12)C(=O)O	-17%	9%	nt	-7%	nt	nt
C=Cc1ccc(CN2C(=O)N(c3cccc(Cl)c3)S(=O)(=O)c3ccccc32)cc1	nt	nt	1%	nt	-1%	0%
Cc1ccccc1-c1cc(C(=O)Nc2sc(C)c(C)c2C(N)=O)c2ccccc2n1	50µM*	9%	6%	1%	-1%	4%
Cc1nn(C)cc1CNC(=O)C1CCC(=O)N(Cc2cccc(C(F)(F)F)c2)C1 (stereo unspecified)	4%	-4%	-1%	-5%	25µM*	nt
CCCCCc1cc(O)c2c(C)cc(=O)oc2c1	6%	3.2µM*	11µM*	11µM*	-4%	1%
Oc1[nH]c(=S)sc1C=C1N=c2ccccc2=N1	3%	-14%	-2%	16%	nt	1%
COc1cc(NC(=S)NC(=O)c2ccco2)ccc1NC(=O)C(C)C	?	-25%	1%	-16%	nt	0%
CCN(CC)c1ccc(NS(=O)(=O)c2cc3[nH]c(=O)c(=O)[nH]c3cc2C)c(C)c1	nt	nt	8%	nt	-3%	0%
c1cncc(-c2noc(-c3cccc4ccccc34)n2)c1	?	25%	-2%[38.3 µM]	9%	35µM*	-2%
CSc1ccc(C2CC(=O)Oc3c2c(=O)n(C)c2ccccc32)cc1 (stereo unspecified)	nt	nt	3%	nt	-13%	0%
CCOC(=O)c1sc(NC(=O)c2ccncc2)c(C#N)c1C	?	?	?	?	-10%	0%
O=C(Nc1cccc(C(F)(F)F)c1)c1ccc2snnc2c1	nt	nt	0%	nt	0%	-2%
CC1(C)C(=O)OC(c2c(F)c(F)c(F)c(F)c2F)C2(CCCCC2)C1=O (stereo unspecified)	22%	3%	1%	-1%	28µM*	-1%
Cc1c(C(=O)NC2CCCCC2C)oc2ccccc12 (stereo unspecified)	-2%	11µM*	0%	5.6µM*	-1%	nt
Cc1cccn2c(=O)c3cc(C(=O)NC4CCCCC4)c(=N)n(CCN4CCOCC4)c3nc12	17%	16%	5%	-6%	4%	14%
Nc1nc2ccccc2n1C(=O)c1ccccc1	14%	0.63µM*	12%	5µM*	1%	1%
COc1ccc(/C=C/C(=O)NCC2Cc3cc(Cl)cc(-c4ncccn4)c3O2)cc1 (stereo unspecified)	nt	nt	1%	nt	nt	nt

Assay outcomes: PubChem BioAssay, National Center for Advancing Translational Sciences (NCATS)
